In PubChem BioAssay AID463212 (Sanford-Burnham Center for Chemical Genomics, 2010):
In all, about 330,000 compounds went through this assay and about 4,400 (1.3%) were called active. This is one part of a sample in which actives are shown more often than they occur. Unmarked numbers belong to inactive results.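 How the source made its calls: active means growth inhibition of the mutant yeast at or above 50%; inactive means the rest.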

Test: growth inhibitors of tim23-1 mutant yeast, primary screen, luminescence, uHTS (AID 463212);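 further: temperature-sensitive mutant grown at 25 °C; plate controls were DMSO-treated mutant yeast for no effect and medium wells lacking yeast for full effect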
Conditions: S. cerevisiae tim23-1 growth, BacTiter-Glo luminescence, 24 h; at 20 µM; stronger effect = higher value

SMILES	inhibition
COCCCNC(=O)C1CCN(c2ccc(N3CCOCC3)nn2)CC1	16.9%
COc1ccc([N+](=O)[O-])cc1C1NN=C(c2cccc3ccccc23)S1 (configuration not stated)	0.511%
O=Cc1cn(-c2ccccc2)nc1-c1ccccn1	58.8% (active)
Cc1c(Br)ccc(NC(=O)COc2ccccc2C(N)=O)c1C	3.99%
CCOc1cc(/C=N/Nc2cc(C)nc3ccc(C)cc23)ccc1O	37.3%
Cc1ccccc1OCC(=O)Nc1ccc2c(c1)ncn2C	20%
COc1ccc(NC(=O)Nc2cccc3cccnc23)cc1	58.6% (active)
Oc1cccc(/C=N/Nc2ccc(Cl)nn2)c1O	24.4%
COC(=O)c1ccc(CNC(=O)c2ccc(S(=O)(=O)N3CCCCCC3)cc2)cc1	15.9%
CN(CC(=O)Nc1ccc(F)cc1)C(=O)c1ccc(-c2ccc(Cl)cc2)o1	36.9%
CC(=O)Nc1cccc(C(=O)OCC(=O)c2ccc3c(c2)OCO3)c1	2.44%
CCOC(=O)C1=C(CSc2nccn2C)NC(=O)NC1c1ccc(OC)cc1 (configuration not stated)	7.63%
COC(=O)CNC(=O)c1cc(-c2ccncc2)nc2ccccc12	10.9%
Cn1cccc1C(=O)OCC(=O)c1ccc(Br)s1	15.9%
COCCn1c(C)cc(C(=O)CN2c3cccc4cccc(c34)S2(=O)=O)c1C	5.11%
COc1cc(NC(=O)c2ccc3c(c2)OCO3)ccc1NC(=O)c1cccs1	-5.22%
O=S(=O)(Nc1ccc(-c2ccc(N3CCOCC3)nn2)cc1)c1cc(Cl)ccc1Cl	36%
O=c1c2ccccc2[nH]c(=S)n1CCN1CCC(=C(c2ccc(F)cc2)c2ccc(F)cc2)CC1	75.8% (active)
Cc1cc(C(=O)COc2ccccc2Cl)c(C)n1C1CC1	38.7%
Fc1ccc2cnc(-c3ccccc3)cc2c1	31.1%
CCc1ccc(C(=O)NC(=S)Nc2ccccc2N2CCOCC2)cc1	53.9% (active)

SMILES	inhibition
COc1cc(SC)ccc1C(=O)Nc1nc(C)cs1	51.1% (active)
CCOC(=O)N/N=C/c1cccnc1	4.17%
CCN(C(=O)COC(=O)C1CCN(S(=O)(=O)c2ccc(C)c(C)c2)CC1)C1CCS(=O)(=O)C1 (configuration not stated)	0.758%
CCc1nnc(NS(=O)(=O)c2ccc(NC(=S)NC(=O)c3cccs3)cc2)s1	18.7%
CC(C)=CCC/C(C)=C/C(=O)O	8.44%
Cc1cccc(NC(=O)Cn2cc(C(=O)c3ccco3)c3ccccc32)c1	7.71%
O=C(OCC(=O)N1CCCCCC1)c1cnc(Cl)c(Cl)c1	2.9%
CC(=O)Nc1sc2c(c1C(c1cccc(F)c1)N1CCN(CCO)CC1)CCCC2 (configuration not stated)	14.7%
Cn1nnc2cc(C(=O)NCCC3=CCCCC3)ccc21	-1.3%
CCOc1cc(NC(=O)c2ccccc2C(=O)O)c(OCC)cc1NC(=O)c1ccccc1F	53% (active)
Cc1nn(Cc2ccc(F)cc2)c(C)c1NC(=O)c1cccnc1Cl	9.85%
O=[N+]([O-])c1ccc2c(c1)Nc1nc3ccccc3nc1N2	59.9% (active)
Cn1nc(C(F)(F)F)cc1C(=O)O	-3.37%
COCCNc1ccc(-c2n[nH]c(=O)c3ccccc23)cc1[N+](=O)[O-]	1.96%
CC(C)(C)c1ccc(OC2=CS(=O)(=O)c3ccccc32)cc1	20.4%
O=C(Nc1ccccc1F)c1ccc(S(=O)(=O)N2CCCCCC2)cc1	34.9%
COc1ccc2c(c1)cc1n2CCN=C1NN	45.5%
O=[N+]([O-])c1ccccc1S(=O)(=O)Nc1cccc2cccnc12	57.4% (active)
CC(=O)N1CC(=O)N(CC(=O)Nc2ccc(Br)cc2)C1=S	10.5%
COC(=O)c1cn(C)c2ccc(S(=O)(=O)N3CC(C)CC(C)C3)cc2c1=O (configuration not stated)	17.1%
CCC(=O)Nc1nc(C)c(C(=O)Nc2cccc(Cl)c2)s1	57.9% (active)

SMILES	inhibition
CC(C(=O)NC1CCCC1)N(c1ccc(Oc2ccccc2)cc1)S(C)(=O)=O (configuration not stated)	29.3%
COc1ccc(CN2CCCCC2C)cc1OC (configuration not stated)	10.1%
CCc1noc(C)c1C(=O)N1CCCC(N2CCN(c3ccc(F)cc3)CC2)C1 (configuration not stated)	-9.74%
CC(=O)N1c2ccc(S(=O)(=O)N3CCCC(C(=O)Nc4cccc(F)c4)C3)cc2CC1C (configuration not stated)	19.4%
Cc1ccc(-c2csc(NCCc3nc4cc(Cl)c(Cl)cc4n3CCOCCO)n2)cc1	25.4%
Cc1csc(NC(=S)Nc2cccc(Cl)c2)n1	48.7%
CC(C)(C)NC(=O)CN1CCC(NC(=O)C23CC4CC(CC(C4)C2)C3)CC1	18%
O=c1ccc2cc(S(=O)(=O)Nc3ccccc3F)ccc2o1	17.6%
CC1CCN(C2=NC(=O)/C(=C/c3ccc(O)cc3)S2)CC1	31.9%
CCC(C)OC(=O)C(C)Oc1ccc(-c2ccccc2)cc1 (configuration not stated)	3.46%
COc1cccc(N(CC(=O)NC2CCCCCC2)S(=O)(=O)c2ccccc2)c1	11.3%
Clc1ccc(C2CC(c3cccs3)n3ncnc3N2)cc1Cl (configuration not stated)	50.5% (active)
Nc1ccccc1SC(C[N+](=O)[O-])c1ccccc1 (configuration not stated)	81.4% (active)
CCOC(=O)N1CCN(C(=O)c2ccc3nc4cc(Cl)ccc4c(=O)n3c2)CC1	10.4%
COc1ccc(CS(=O)/C(Cl)=C(/Cl)C(=O)Nc2ccc(OC)nc2)cc1 (configuration not stated)	85.7% (active)
Cc1sc2ncnc(Sc3nc4ccccc4s3)c2c1C	14.7%
O=C(NC1CCCCCC1)C1CCN(C(=O)c2ccc(Cl)cc2)CC1	15.7%
Cc1ccc(C(=O)NCC(=O)NCc2cc(=O)n(C)c(=O)n2C)cc1	16.1%
COCCNC(=O)COc1ccc(N(C)S(=O)(=O)c2ccc3ccccc3c2)cc1	19.5%
CC(C)(C)OC(=O)CNC(=O)c1[nH]cnc1C(=O)N[C@@H](CCCCN)C(=O)OC(C)(C)C	-2.18%
